Inconclusive results are not listed. Where a call stands in place of a potency, no number is given. Calls of active or inactive are those of the source. Calls follow the shape of the full dose curve; tested in HEK293 reporter line.
Potency is read from the fitted curve at half-maximal effect.

The nature of the test: qHTS for Inhibitors of the Functional Ribonucleoprotein Complex (vRNP) of Lymphocytic Choriomeningitis Arenaviruses (LCMV): Viability assay - alamar blue signal for LCMV Primary Screen (AID 1347085). Also: nearly all actives have a fitted effect of over 80% in size. Particulars: alamar blue viability counter-screen, LCMV vRNP screen cells; series mostly up to 57.5 µM. (In qHTS, concentration-response curves come from the screen itself.)
`CC(C)(C)C(=O)OCOC(=O)[C@@H]1N2C(=O)[C@@H](NC(=O)[C@H](N)c3ccccc3)[C@H]2SC1(C)C`: the Potency result is “inactive”. The value for `O=C1C(CCS(=O)c2ccccc2)C(=O)N(c2ccccc2)N1c1ccccc1` (configuration not stated) was “inactive”; that for `NS(=O)(=O)c1cc2c(cc1Cl)NC(C1CC3C=CC1C3)NS2(=O)=O` (configuration not stated) was “inactive”. Turning to `CCCCc1ccc2nc(NC(=O)OC)[nH]c2c1`, the Potency was 38.5 nM (active). The value for `Cc1c(N)c(=O)n(-c2ccccc2)n1C` was “inactive”. For `CCN(CCCc1ccccc1)CCCc1ccccc1` the value was “inactive”. For `CC1=C(C(=O)O)N2C(=O)[C@@H](NC(=O)[C@H](N)C3=CCC=CC3)[C@H]2SC1` the value was “inactive”; for `CCCc1cc(C(N)=S)ccn1`, “inactive”; for `CCC1NC(=O)c2cc(S(N)(=O)=O)c(Cl)cc2N1` (configuration not stated), “inactive”. Regarding `Cc1[nH]c(C)c(Cl)c(=O)c1Cl`, the Potency result was “inactive”. The value for `CCN(CC)C(=O)c1cccc(C)c1` was “inactive”; that for `CC(C)(C)CC(C)(C)c1ccc(O)c(Cc2ccc(Cl)cc2Cl)c1` was “inactive”; that for `COc1ccc(CCC(C)=O)cc1` was “inactive”.

As for `CCN1CCCC(OC(=O)C(c2ccccc2)c2ccccc2)C1` (configuration not stated), the Potency entry was “inactive”. The value for `Nc1ccn([C@H]2CC[C@@H](CO)O2)c(=O)n1` was “inactive”; that for `CC(C(=O)O)c1ccc(CC2CCCC2=O)cc1` (configuration not stated) was “inactive”; that for `CCC(=O)O[C@]1(C(=O)COC)[C@@H](C)C[C@H]2[C@@H]3CCC4=CC(=O)C=C[C@]4(C)C3(F)[C@@H](O)C[C@@]21C` (some centres not stated) was “inactive”. For `OC[C@H]1O[C@@H](OCCc2ccc(O)cc2)[C@H](O)[C@@H](O)[C@H]1O` the value was “inactive”; for `C[C@@]12CCC[C@H]1[C@@H]1CC[C@H]3C[C@@H](O)CC[C@]3(C)[C@H]1CC2`, “inactive”. The value for `CCOC(CN1CCN(CC(C)C(=O)c2ccccc2)CC1)c1ccccc1` (configuration not stated) was “inactive”; that for `Cc1cc(C(C)(C)C)c(O)c(C)c1CC1=NCCN1` was “inactive”; that for `c1ccc(CCNc2nc(-c3ccccc3)cs2)cc1` was “inactive”. As to `COc1ccc(/C=C/C(=O)c2ccc(OC)cc2OC)cc1`, the Potency entry is “inactive”. On to `Oc1ccc(C(O)CNCCCCCCNCC(O)c2ccc(O)c(O)c2)cc1O` (configuration not stated), for which the Potency entry was “inactive”. The value for `CCOC(=O)OCC/C(SC(=O)OCC)=C(\C)N(C=O)Cc1cnc(C)nc1N` was “inactive”. The value for `CCOCCOC(=O)/C=C/c1ccc(OC)cc1` was “inactive”. The value for `c1ccc(OCc2ccc(CCCN3CCOCC3)cc2)cc1` was “inactive”.

The record behind these values is PubChem BioAssay (NCATS).
